From PubChem BioAssay AID1159580 (chemical genetic matrix, 2015)
Values joined by “and” are separate entries in the source; they are usually repeats but may differ in a detail not shown here. Identical values can stand only once. Hit rate of the full screen: of about 5,500 compounds, about 2,000 (36%) were called active. About 18% were inconclusive and are not listed. Cut-off read from the data, not from the text of the source: active = normalized growth mostly below about 0.91 (no sharp cut-off); inconclusive = no clear call, values can overlap the other calls; inactive = mostly above about 0.92. The list shows a part of the results.

Experiment: chemical genetic growth profiling, strain panel (AID 1159580);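 note: tested at 20 µM; growth read once vehicle control cultures reached saturation at 30 °C; 1 = growth at the plate median or of vehicle wells; lower values mean less growth of the strain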
Settings: growth OD
[1] = S. cerevisiae deletion strains, locus YAL013W, strain DEP1, active compounds read low
[2] = S. cerevisiae deletion strains, locus YBR229C, strain ROT2, active compounds read low
[3] = S. cerevisiae deletion strains, locus YDL101C, strain DUN1, active compounds read low
[4] = S. cerevisiae deletion strains, locus YDR150W, strain NUM1, active compounds read low
[5] = S. cerevisiae deletion strains, locus YEL061C, strain CIN8, active compounds read low
[6] = S. cerevisiae deletion strains, locus YGR078C, strain PAC10, active compounds read low
[7] = S. cerevisiae deletion strains, locus YHR030C, strain SLT2, active compounds read low
[8] = S. cerevisiae deletion strains, locus YHR087W, strain rtc3, active compounds read low
[9] = S. cerevisiae deletion strains, locus YJR043C, strain POL32, active compounds read low
[10] = S. cerevisiae deletion strains, locus YJR075W, strain HOC1, active compounds read low
[11] = S. cerevisiae deletion strains, locus YLR039C, strain RIC1, active compounds read low
[12] = S. cerevisiae deletion strains, locus YLR058C, strain SHM2 (second series), active compounds read low
[13] = S. cerevisiae deletion strains, locus YLR085C, strain ARP6, active compounds read low
[14] = S. cerevisiae deletion strains, locus YLR262C, strain YPT6, active compounds read low
[15] = S. cerevisiae deletion strains, locus YML094W, strain GIM5, active compounds read low
[16] = S. cerevisiae deletion strains, locus YMR219W, strain ESC1, active compounds read low
[17] = S. cerevisiae deletion strains, locus YMR263W, strain SAP30, active compounds read low
[18] = S. cerevisiae deletion strains, locus YNL153C, strain GIM3, active compounds read low
[19] = S. cerevisiae deletion strains, locus YNL298W, strain CLA4 (second series), active compounds read low
[20] = S. cerevisiae deletion strains, locus YNL322C, strain KRE1, active compounds read low
[21] = S. cerevisiae deletion strains, locus YNR030W, strain Alg12, active compounds read low
[22] = S. cerevisiae deletion strains, locus YOL006C, strain TOP1, active compounds read low
[23] = S. cerevisiae deletion strains, locus YPL055C, strain LGE1, active compounds read low
[24] = S. cerevisiae deletion strains, locus YPL241C, strain CIN2, active compounds read low
[25] = S. cerevisiae deletion strains, locus YPR135W, strain CTF4, active compounds read low
[26] = S. cerevisiae deletion strains, locus YAR019C, strain CDC15, active compounds read low
[27] = S. cerevisiae deletion strains, locus YBL105C, strain PKC1, active compounds read low
[28] = S. cerevisiae deletion strains, locus YBR135W, strain CKS1, active compounds read low
[29] = S. cerevisiae deletion strains, locus YBR136W, strain MEC1, active compounds read low
[30] = S. cerevisiae deletion strains, locus YBR160W, strain CDC28, active compounds read low
[31] = S. cerevisiae deletion strains, locus YDL017W, strain CDC7, active compounds read low
[32] = S. cerevisiae deletion strains, locus YDL028C, strain MPS1, active compounds read low
[33] = S. cerevisiae deletion strains, locus YDL108W, strain KIN28, active compounds read low
[34] = S. cerevisiae deletion strains, locus YDL132W, strain cdc53, active compounds read low
[35] = S. cerevisiae deletion strains, locus YDL214C, strain PRR2, active compounds read low
[36] = S. cerevisiae deletion strains, locus YDR052C, strain DBF4, active compounds read low
[37] = S. cerevisiae deletion strains, locus YDR054C, strain cdc34, active compounds read low
[38] = S. cerevisiae deletion strains, locus YDR226W, strain ADK1, active compounds read low
[39] = S. cerevisiae deletion strains, locus YDR477W, strain SNF1, active compounds read low
[40] = S. cerevisiae deletion strains, locus YER123W, strain YCK3, active compounds read low
[41] = S. cerevisiae deletion strains, locus YER133W, strain GLC7, active compounds read low
[42] = S. cerevisiae deletion strains, locus YFL009W, strain cdc4, active compounds read low
[43] = S. cerevisiae deletion strains, locus YFL029C, strain CAK1, active compounds read low
[44] = S. cerevisiae deletion strains, locus YFR003C, strain YPI1, active compounds read low
[45] = S. cerevisiae deletion strains, locus YFR019W, strain FAB1, active compounds read low
[46] = S. cerevisiae deletion strains, locus YFR028C, strain CDC14, active compounds read low
[47] = S. cerevisiae deletion strains, locus YGR040W, strain KSS1, active compounds read low
[48] = S. cerevisiae deletion strains, locus YGR052W, strain FMP48, active compounds read low
[49] = S. cerevisiae deletion strains, locus YGR092W, strain DBF2, active compounds read low
[50] = S. cerevisiae deletion strains, locus YHR079C, strain IRE1, active compounds read low
[51] = S. cerevisiae deletion strains, locus YHR082C, strain KSP1, active compounds read low
[52] = S. cerevisiae deletion strains, locus YHR205W, strain SCH9, active compounds read low
[53] = S. cerevisiae deletion strains, locus YIL147C, strain SLN1, active compounds read low
[54] = S. cerevisiae deletion strains, locus YJL095W, strain BCK1, active compounds read low
[55] = S. cerevisiae deletion strains, locus YJL128C, strain PBS2, active compounds read low
[56] = S. cerevisiae deletion strains, locus YJL157C, strain FAR1, active compounds read low
[57] = S. cerevisiae deletion strains, locus YJR016C, strain ILV3, active compounds read low
[58] = S. cerevisiae deletion strains, locus YJR066W, strain TOR1 (second series), active compounds read low
[59] = S. cerevisiae deletion strains, locus YJR066W, strain TOR1, active compounds read low
[60] = S. cerevisiae deletion strains, locus YKL048C, strain ELM1, active compounds read low
[61] = S. cerevisiae deletion strains, locus YKL067W, strain YNK1, active compounds read low
[62] = S. cerevisiae deletion strains, locus YKL101W, strain HSL1, active compounds read low
[63] = S. cerevisiae deletion strains, locus YKL193C, strain SDS22, active compounds read low
[64] = S. cerevisiae deletion strains, locus YKL203C, strain TOR2, active compounds read low
[65] = S. cerevisiae deletion strains, locus YLR113W, strain HOG1, active compounds read low
[66] = S. cerevisiae deletion strains, locus YLR133W, strain CKI1, active compounds read low
[67] = S. cerevisiae deletion strains, locus YLR403W, strain SFP1, active compounds read low
[68] = S. cerevisiae deletion strains, locus YML070W, strain DAK1, active compounds read low
[69] = S. cerevisiae deletion strains, locus YMR001C, strain CDC5, active compounds read low
[70] = S. cerevisiae deletion strains, locus YMR205C, strain PFK2 (second series), active compounds read low
[71] = S. cerevisiae deletion strains, locus YMR277W, strain FCP1, active compounds read low
[72] = S. cerevisiae deletion strains, locus YNL006W, strain LST8, active compounds read low
[73] = S. cerevisiae deletion strains, locus YNL020C, strain ARK1, active compounds read low
[74] = S. cerevisiae deletion strains, locus YNL161W, strain CBK1, active compounds read low
[75] = S. cerevisiae deletion strains, locus YNL183C, strain NPR1, active compounds read low
[76] = S. cerevisiae deletion strains, locus YNL207W, strain RIO2, active compounds read low
[77] = S. cerevisiae deletion strains, locus YNL222W, strain SSU72, active compounds read low
[78] = S. cerevisiae deletion strains, locus YNL307C, strain MCK1 (second series), active compounds read low
[79] = S. cerevisiae deletion strains, locus YOL078W, strain AVO1, active compounds read low
[80] = S. cerevisiae deletion strains, locus YOL136C, strain PFK27, active compounds read low
[81] = S. cerevisiae deletion strains, locus YOR061W, strain CKA2, active compounds read low
[82] = S. cerevisiae deletion strains, locus YOR119C, strain RIO1, active compounds read low
[83] = S. cerevisiae deletion strains, locus YOR231W, strain MKK1, active compounds read low
[84] = S. cerevisiae deletion strains, locus YOR329C, strain SCD5, active compounds read low
[85] = S. cerevisiae deletion strains, locus YPL031C, strain PHO85, active compounds read low
[86] = S. cerevisiae deletion strains, locus YPL153C, strain RAD53, active compounds read low
[87] = S. cerevisiae deletion strains, locus YPL204W, strain HRR25, active compounds read low
[88] = S. cerevisiae deletion strains, locus YPL209C, strain IPL1, active compounds read low
[89] = S. cerevisiae deletion strains, locus YPL256C, strain CLN2, active compounds read low
[90] = S. cerevisiae deletion strains, locus YPR025C, strain CCL1, active compounds read low
[91] = S. cerevisiae deletion strains, locus YPR106W, strain ISR1, active compounds read low
[92] = S. cerevisiae deletion strains, locus YPR111W, strain DBF20, active compounds read low
[93] = S. cerevisiae deletion strains, strain NNK1, active compounds read low
[94] = S. cerevisiae deletion strains, strain TSCII, active compounds read low

Measured: normalized growth

CSC(=Nc1ccc(C(C)C)cc1)NC#N
inactive: [1] 0.993 | [2] 0.978 | [3] 1.02 | [4] 0.916 | [5] 1 | [6] 0.98 | [7] 0.88 | [8] 0.97 | S. cerevisiae deletion strains, locus YJL187C, strain SWE1, active compounds read low 0.981 | [9] 0.982 | [10] 0.936 | [11] 0.971 | [12] 0.955 | [13] 0.86 | [14] 0.943 | [15] 1.04 | [16] 0.97 | [17] 0.978 | S. cerevisiae deletion strains, locus YNL128W, strain TEP1, active compounds read low 0.965 | [18] 1 | [19] 0.947 | [20] 0.986 | [21] 0.988 | [22] 0.839 | [23] 0.985 | [24] 0.908 | [25] 0.855

Cc1oc(-c2ccc(Cl)cc2)cc1C(=O)N1CCN(c2ccc(C(F)(F)F)cn2)CC1
inactive: [26] 0.977 | [27] 0.972 | [28] 0.97 | [29] 0.963 | [30] 0.969 | [31] 0.978 | [32] 0.974 | [3] 0.983 | [33] 0.974 | [34] 0.982 | [35] 0.908 | [36] 0.982 | [37] 0.969 | [38] 0.972 | [39] 0.925 | [40] 0.926 | [41] 0.938 | [42] 0.967 | [43] 0.986 | [44] 0.974 | [45] 0.992 | [46] 0.976 | [47] 0.929 | [48] 0.959 | [49] 0.874 | [50] 0.964 | [51] 0.966 | [52] 0.883 | [53] 0.979 | [54] 0.905 | [55] 0.918 | [56] 0.944 | [57] 0.979 | [58] 0.975 | [59] 0.9 | [60] 0.976 | [61] 0.907 | [62] 0.94 | [63] 0.97 | [64] 1 | [65] 0.893 | [66] 0.929 | [67] 0.94 | [68] 0.951 | [69] 0.989 | [70] 0.937 | [71] 0.975 | [72] 0.981 | [73] 0.933 | [74] 0.975 | [75] 0.95 | [76] 0.973 | [77] 0.981 | [78] 0.944 | [79] 0.981 | [80] 0.961 | [81] 0.873 | [82] 0.929 | [83] 0.96 | [84] 0.982 | [85] 0.936 | [86] 0.948 | [87] 0.936 | [88] 0.983 | [89] 0.909 | [90] 0.975 | [91] 0.972 | [92] 0.955 | [93] 0.97 | [94] 0.98
active: [7] 0.682

O=C(c1ccc(Cl)cc1)N1CCN(c2ccc(C(F)(F)F)cn2)CC1
inactive: [1] 0.934 | [26] 0.973 | [27] 0.992 | [28] 0.997 | [29] 0.988 | [30] 0.973 | [31] 0.995 | [32] 0.968 | [3] 0.986 and 0.988 | [33] 0.979 | [34] 0.988 | [35] 0.937 | [36] 1 | [37] 0.978 | [4] 0.843 | [38] 0.979 | [39] 0.936 | [40] 0.913 | [41] 0.955 | [42] 0.967 | [43] 0.981 | [44] 0.993 | [45] 0.968 | [46] 0.978 | [47] 0.954 | [48] 0.978 | [6] 0.933 | [49] 0.89 | [50] 0.88 | [51] 0.96 | [8] 0.947 | [52] 0.857 | [53] 0.986 | [54] 0.892 | [55] 0.942 | [56] 0.979 | [57] 0.986 | [9] 0.993 | [58] 0.974 | [59] 0.891 | [60] 0.963 | [61] 0.925 | [62] 0.911 | [63] 0.988 | [64] 1.02 | [11] 1.16 | [12] 0.974 | [66] 0.95 | [14] 1.1 | [67] 0.957 | [68] 0.921 | [69] 0.977 | [70] 0.957 | [16] 0.958 | [17] 0.963 | [71] 0.962 | [72] 0.983 | [73] 0.956 | [74] 0.994 | [75] 0.979 | [76] 0.985 | [77] 0.982 | [78] 0.931 | [20] 0.982 | [79] 0.982 | [80] 0.908 | [81] 0.965 | [82] 0.958 | [83] 0.853 | [84] 0.992 | [85] 0.941 | [23] 0.919 | [86] 0.93 | [87] 0.963 | [88] 0.991 | [24] 1.01 | [90] 0.987 | [91] 0.975 | [92] 0.955 | [25] 0.671 | [93] 0.977 | [94] 0.972
active: [2] 0.824 | [5] 0.8 | S. cerevisiae deletion strains, locus YGR229C, strain SMI1, active compounds read low 0.551 | [7] 0.0888 and 0.729 | [10] 1.11 [resistant] | [13] 0.436 | [65] 0.813 | [15] 0.802 | S. cerevisiae deletion strains, locus YMR307W, strain GAS1, active compounds read low 0.272 | [18] 0.911 | [19] 0.563 | [21] 0.861 | [22] 0.661 | [89] 0.8 | S. cerevisiae strains, strain wild type, active compounds read low 0.862
